This is an account of results in PubChem BioAssay.

Structures are written as SMILES. Activity calls are given as the source filed them.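 How the source made its calls: active means compounds killing one labelled cell type while sparing the other, by normalised counts and ratio limits, not self-fluorescent; inactive means the rest.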

This assay can be described thus: EMT-state selective cytotoxicity in co-culture – imaging, PC-3E GFP, TEM4-18 mCherry, primary screen (AID 1345086).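 On all read-outs here: cells exposed to compound for 72 h before imaging.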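 On red/green cell ratio (normalised): normalised mesenchymal count divided by normalised epithelial count so high means epithelial killing.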 Particulars: PC-3E GFP / TEM4-18 mCherry co-culture, imaging cell counts, at 1 µM; for red/green cell ratio (normalised): actives lie on both sides, counts scaled to control wells, 1 = unselective.
Setting [1] is: measured here: epithelial PC-3E GFP cell survival.
[2] abbreviates: measured here: mesenchymal TEM4-18 mCherry cell survival.

For the compound `CCCCCCCCNC(C)C(O)c1ccc(SC(C)C)cc1` (configuration not stated), the red/green cell ratio (normalised) is 1.4 (inactive). This compound yielded a normalised cell number under setting [1] of 0.68. For the same compound, the normalised cell number under setting [2] stood at 0.96.
In the case of `N[C@@H](CCC(=O)N[C@@H](CS)C(=O)NCC(=O)O)C(=O)O`, the red/green cell ratio (normalised) was 1.12 (inactive). Moreover, the normalised cell number under setting [1] is 0.76. In addition, under setting [2], the normalised cell number is 0.85.
For `CCN(CC)CCNC(=O)c1cc(S(C)(=O)=O)ccc1OC`, in that order: 1.26 (inactive), 0.93 and 1.16.
Regarding `CC(=O)Nc1cccc(O)c1`, the red/green cell ratio (normalised) is 0.95 (inactive). The normalised cell number under setting [1] turned out to be 0.83. Besides, the normalised cell number under setting [2] amounted to 0.79.
For `C[C@](N)(Cc1ccc(O)cc1)C(=O)O`, the red/green cell ratio (normalised) is 0.89 (inactive). Under setting [1], this compound came in with a normalised cell number of 1.18. The normalised cell number under setting [2] was 1.05.
As for `Oc1cc(O)c2c(c1)O[C@H](c1ccc(O)c(O)c1)[C@H](O)C2`, the red/green cell ratio (normalised) was 0.83 (inactive). Also, under setting [1], the normalised cell number was found to be 1.07. In addition, the normalised cell number under setting [2] came to 0.89.
`Cc1c(N(C)CS(=O)(=O)O)c(=O)n(-c2ccccc2)n1C`: the red/green cell ratio (normalised) was 1.09 (inactive). For the same compound, the normalised cell number under setting [1] turned out to be 1.23. This compound also showed a normalised cell number under setting [2] of 1.35.
In the case of `NC(=O)NC1NC(=O)NC1=O` (configuration not stated), the red/green cell ratio (normalised) was 1.05 (inactive). Further, under setting [1], the normalised cell number came to 1.06. Moreover, the normalised cell number under setting [2] worked out at 1.11.
For `C[N+](C)(C)CCCCCC[N+](C)(C)C`, in that order: 0.92 (inactive), 1.09 and 1.
Turning to `Cc1nnc(SCC2=C(C(=O)O)N3C(=O)[C@@H](NC(=O)Cn4cnnn4)[C@H]3SC2)s1`, the red/green cell ratio (normalised) is 0.96 (inactive). This compound also had a normalised cell number under setting [1] of 1.16. The compound further had a normalised cell number under setting [2] of 1.12.
Take `OCc1ccccc1O`: the red/green cell ratio (normalised) was 1.09 (inactive). For the same compound, the normalised cell number under setting [1] is 0.88. This compound also came in with a normalised cell number under setting [2] of 0.96.
Consider `O=C(O)[C@@H]1[C@H]2C[C@H]3c4[nH]c5ccccc5c4CCN3C[C@@H]2CC[C@@H]1O`, for which the red/green cell ratio (normalised) is 1.08 (inactive). Moreover, the normalised cell number under setting [1] amounted to 0.89. In addition, the normalised cell number under setting [2] is 0.95.
In the case of `CN1CCOC(c2ccccc2)c2ccccc2C1` (configuration not stated), the red/green cell ratio (normalised) is 1.19 (inactive). The same compound displayed a normalised cell number under setting [1] of 0.43. Besides, the normalised cell number under setting [2] turned out to be 0.51.
For `CCCCC1(COC(=O)CCC(=O)O)C(=O)N(c2ccccc2)N(c2ccccc2)C1=O`, in that order: 0.91 (inactive), 0.96 and 0.87.
In the same order, the values of `Cc1ccc2c(Cl)cc(Cl)c(O)c2n1` are 0.8 (inactive), 1.22 and 0.98.
`Cc1cccc(C(=O)O)c1O`: the red/green cell ratio (normalised) is 1 (inactive). Under setting [1], the normalised cell number turned out to be 0.79. For the same compound, the normalised cell number under setting [2] is 0.79.
As for `O=C1C(O)=C(O)C(=O)C(O)=C1O`, the red/green cell ratio (normalised) was 1.1 (inactive). Besides, the normalised cell number under setting [1] came out at 1.02. In addition, the normalised cell number under setting [2] was determined as 1.12.
Turning to `C[C@H](N)[C@H](O)c1cccc(O)c1`, the red/green cell ratio (normalised) is 1.4 (inactive). This compound displayed a normalised cell number under setting [1] of 0.79. Besides, under setting [2], the normalised cell number was 1.1.
Turning to `CCn1cc(C(=O)O)c(=O)c2cnc(N3CCCC3)nc21`, the red/green cell ratio (normalised) was 0.88 (inactive). Moreover, under setting [1], the normalised cell number amounted to 1. This compound gave a normalised cell number under setting [2] of 0.88.
For `O=C(O)/C=C(\CC(=O)O)C(=O)O`, in that order: 1.06 (inactive), 1.18 and 1.25.
Regarding `CCOC(=O)NNc1nncc2ccccc12`, the red/green cell ratio (normalised) is 0.96 (inactive). Under setting [1], this compound returned a normalised cell number of 0.94. Further, the normalised cell number under setting [2] came to 0.9.
As to `C[N+]1(CCCCC[N+]2(C)CCCC2)CCCC1`, the red/green cell ratio (normalised) is 0.92 (inactive). The same compound displayed a normalised cell number under setting [1] of 1.09. The compound also displayed a normalised cell number under setting [2] of 1.
For `CN(C)C(=O)Oc1cccc([N+](C)(C)C)c1`, in that order: 1.18 (inactive), 0.88 and 1.04.
For `CN(C)CCCN1c2ccccc2Sc2ccc(C(F)(F)F)cc21`, the red/green cell ratio (normalised) was 1.26 (inactive). Under setting [1], the normalised cell number came out at 0.93. The compound further gave a normalised cell number under setting [2] of 1.17.
For `CCN(CC)CCOC(=O)C(Cc1cccc2ccccc12)CC1CCCO1` (configuration not stated), the red/green cell ratio (normalised) was 1.07 (inactive). Further, under setting [1], the normalised cell number stood at 0.99. The compound further had a normalised cell number under setting [2] of 1.06.
For `Nc1ccc(S(=O)(=O)Nc2cnc3ccccc3n2)cc1`, in that order: 1.03 (inactive), 1.09 and 1.11.
In the same order, the values of `O=c1ccc2ccccc2o1` are 1.12 (inactive), 0.98 and 1.1.
For the compound `CN1CCN(C(c2ccccc2)c2ccccc2)CC1`, the red/green cell ratio (normalised) was 1.46 (inactive). The compound further came in with a normalised cell number under setting [1] of 1.05. Also, the normalised cell number under setting [2] was 1.54.
In the same order, the values of `CCOc1ccc(NC(C)=O)cc1` are 1.26 (inactive), 1.07 and 1.35.
